Results filed as inconclusive are left out. The source made the active and inactive calls.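 Rule for the calls, unless noted: active = viability at or under a set limit in both replicates, limit being median viability minus 3 SD (cut at about 48% in these data, passing the limit was not always enough); inconclusive = at or under the limit in just one replicate; inactive = at or above the limit in both replicates.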
What was measured:
[1] = reducers of endogenous Her2 protein level, primary screen, SKBR3 breast tumor cells, AlphaScreen, ATP viability (AID 461;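 active = Her2 level under about 52% in both replicate screens, with viability over 70% of control, limit read from the data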;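 for Her2 level: lower value means less Her2 protein in the cells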;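 for viability: percent of carrier control wells set as 100% viability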); details: 18-24 h, measured here: SKBR3 viability, ATP luminescence, at 10 µM
[2] = biological target: Receptor tyrosine-protein kinase erbB-2 (Homo sapiens) (UniProt P04626); experiment: as above; details: 18-24 h, at 10 µM, stronger effect = lower value
Chain of Receptor tyrosine-protein kinase erbB-2 (Homo sapiens) (P04626 whole entry, looked up): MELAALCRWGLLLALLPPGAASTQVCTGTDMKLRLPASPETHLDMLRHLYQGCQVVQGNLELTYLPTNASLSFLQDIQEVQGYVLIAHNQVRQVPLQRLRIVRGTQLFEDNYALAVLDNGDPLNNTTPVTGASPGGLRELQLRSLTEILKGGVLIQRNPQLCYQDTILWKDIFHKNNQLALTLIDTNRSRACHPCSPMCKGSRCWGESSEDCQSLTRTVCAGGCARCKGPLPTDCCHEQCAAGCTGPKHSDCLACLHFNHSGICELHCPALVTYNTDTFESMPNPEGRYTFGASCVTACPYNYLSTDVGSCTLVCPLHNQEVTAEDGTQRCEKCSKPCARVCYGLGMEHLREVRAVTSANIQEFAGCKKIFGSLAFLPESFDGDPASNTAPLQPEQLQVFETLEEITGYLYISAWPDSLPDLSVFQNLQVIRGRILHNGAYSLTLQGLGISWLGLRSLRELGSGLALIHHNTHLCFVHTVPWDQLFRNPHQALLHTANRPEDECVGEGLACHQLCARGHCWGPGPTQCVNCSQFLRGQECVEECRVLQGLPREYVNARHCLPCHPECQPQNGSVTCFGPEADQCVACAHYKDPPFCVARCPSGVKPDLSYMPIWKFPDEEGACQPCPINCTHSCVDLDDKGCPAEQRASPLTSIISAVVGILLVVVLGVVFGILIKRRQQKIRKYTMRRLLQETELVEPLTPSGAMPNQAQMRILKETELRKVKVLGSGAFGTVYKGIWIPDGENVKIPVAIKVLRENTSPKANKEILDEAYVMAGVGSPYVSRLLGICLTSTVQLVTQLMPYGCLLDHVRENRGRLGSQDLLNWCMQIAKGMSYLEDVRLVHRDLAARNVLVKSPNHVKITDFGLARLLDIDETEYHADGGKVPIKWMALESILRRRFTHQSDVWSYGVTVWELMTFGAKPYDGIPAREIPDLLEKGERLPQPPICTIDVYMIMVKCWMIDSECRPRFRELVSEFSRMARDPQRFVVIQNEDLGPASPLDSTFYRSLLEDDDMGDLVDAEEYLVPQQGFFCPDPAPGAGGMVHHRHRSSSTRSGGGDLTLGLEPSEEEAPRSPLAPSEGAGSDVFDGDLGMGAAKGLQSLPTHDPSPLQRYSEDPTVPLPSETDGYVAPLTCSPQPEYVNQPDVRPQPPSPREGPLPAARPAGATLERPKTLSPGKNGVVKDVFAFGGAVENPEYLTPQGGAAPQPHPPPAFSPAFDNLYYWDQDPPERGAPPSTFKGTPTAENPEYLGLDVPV

[3] = SK-BR-3 cell growth inhibitors, pilot screen, 24 h, human (AID 572;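 active = viability at or below 10% of carrier control in both of two separate runs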;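 note: compound exposure lasted between 18 and 24 h rather than exactly 24 h; 100% = carrier-treated control wells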); details: SK-BR-3 viability, CellTiter-Glo luminescence, at 10 µM, stronger effect = lower value
[4] = HUVEC growth inhibition – cell-based, human, primary screen (AID 575;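 active = viability at or below 30% in both replicate assays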;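 note: 100% = median of untreated cell wells with 0.1% DMSO on each plate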); details: HUVEC proliferation, CellTiter-Glo luminescence, 72 h; at 10 µM; stronger effect = lower value
[5] = growth inhibitors of H69AR lung tumor, primary screen, human, duplicate replicates (AID 580); details: H69AR lung tumor cells viability, ATP luminescence, 72 h; at 10 µM; stronger effect = lower value;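 note: 100% = mean luminescence of untreated wells and 0% = no signal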
[6] = reversal of MRP1-mediated doxorubicin resistance, pilot screen, H69AR cells, doxorubicin co-treatment (AID 601;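 active = viability loss from added drug above about 55%, and viability with drug at most 40%, in both replicates, limit read from the data, passing the limit was not always enough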); details: CellTiter-Glo, 72 h, at 10 µM; for differential viability (reversal): stronger effect = higher value
[7] = 384-well plate pilot, post-Golgi transport modulator project, inhibition of yeast transport mutant growth (AID 636; in the data active = inhibition above about 31%); details: absorbance 615 nm, about 18 h, stronger effect = higher value
[8] = growth suppression of yeast trafficking mutant, preliminary HTS, modulators of trafficking downstream of Golgi apparatus project, 1536-format plate, OD 615 nm (AID 637; in the data active = inhibition above about 30%); details: yeast transport mutant growth, absorbance 615 nm, 18 h; stronger effect = higher value
[9] = OD615 S. cerevisiae growth inhibition, permissive medium, pilot counter-assay, permissive growth control for S. cerevisiae lifespan shortening project (AID 705;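 active = growth inhibition above 25% in both replicates, a cutoff set 3 SD above the mean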); details: OD615, 24 h, at 10 µM, stronger effect = higher value
[10] = Restrictive medium S. cerevisiae growth inhibition, OD615, pilot screen of yeast lifespan reduction project, restrictive growth control (AID 706;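 active = growth inhibition above a set limit, 3 SD over mean compound inhibition, in both replicates, cut at about 43% in these data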;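 note: modified DeaD lifespan yeast strain shifted to restrictive glucose medium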); details: OD615, 48 h, at 10 µM, stronger effect = higher value
[11] = viability gain of MRP-1-high H69AR cells under doxorubicin, pilot screen, MRP-1 activator project, CellTiter-Glo, duplicate (AID 807;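 active = viability increase at or above a cutoff of the median across tested compounds plus 3 SD, cut at about 8.5% in these data, passing the limit was not always enough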;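 note: compound pretreatment 18-22 h then 72 h combined with doxorubicin; 0% = doxorubicin alone and 100% = vehicle without doxorubicin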); details: H69AR viability with doxorubicin, CellTiter-Glo luminescence; at 10 µM; stronger effect = higher value
[12] = growth suppression of beta-catenin knockout HCT116, pilot screen, human colon tumor cells (AID 823;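 active = cell viability at or below a set limit in both duplicate runs, the limit being the all-compound median minus 4 SD, cut at about 23% in these data, passing the limit was not always enough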;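 note: 0% = wells killed by 20 µM Hyamine and 100% = untreated DMSO cell wells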); details: CellTiter-Glo, 60 h, at 10 µM, stronger effect = lower value
[13] = growth suppression of PTEN-deleted HCT116, pilot screen, cell-based, HCT116 clonal line, CellTiter-Glo (AID 824;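 active = viability at or below 27.92% in each of two runs, the all-compound median minus 4 SD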;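 note: 0% = 20 µM Hyamine control and 100% = vehicle cell control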); details: 60 h, at 10 µM, stronger effect = lower value
[14] = inhibitors of the yeast RAM network, pilot screen, dse1pr::URA3 reporter, 5-FOA selection (AID 869;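 active = inhibition over a set limit, the all-compound mean plus 3 SD, in both replicate runs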;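 note: 0% = DMSO wells with no growth and 100% = 10 µM 1-NA-PP1 with full growth; RAM network block rescues cells from 5-FOA so hits raise OD615 growth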); details: S. cerevisiae dse1pr::URA3 5-FOA growth, OD615, 2 d; at 10 µM; stronger effect = higher value; strain carries analog-sensitive mutant Cbk1 kinase
[15] = RAM signaling pathway blockade in yeast – S. cerevisiae, Pdr1DBD-CYC8 efflux-inhibited sensitized strain, primary screen (AID 1298;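 active = RAM network inhibition above 8.4% in each of two replicates, 3 SD over the compound average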;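 note: 0% = DMSO untreated cells without growth and 100% = 10 µM 1-NA-PP1 full growth; higher means more yeast growth rescued from 5-FOA killing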); details: S. cerevisiae cbk1-as DSE1-URA3 strain, 5-FOA growth OD615, 2 d; at 50 µM; stronger effect = higher value
[16] = H69AR cells + 2 uM doxorubicin, measured here: viability with 2 uM doxorubicin, stronger effect = lower value
[17] = H69AR cells, compound alone cytotoxicity

CCN1CCN(C(CNC(=O)c2ccc3c(c2)OCO3)c2cccnc2)CC1 (stereo not drawn)
90%: viability [6, 16]
99.6%: viability [6, 17]
inactive: Her2 level [2] 93% | viability [3] 89.5% | viability [4] 86.4% | viability [5] 99.6% | differential viability (reversal) ([6]; H69AR cells + 2 uM doxorubicin) 9.62% | inhibition [7] -2% | inhibition [8] -6.23% | growth inhibition [9] -12.5% | growth inhibition [10] -4.73% | viability increase [11] 0.44% | viability [12] 104% | viability [13] 96.2% | inhibition [14] 1.35% | RAM network inhibition [15] 5.59%
89.5%: viability [1]

COc1cccc(C(=O)Nc2cc(C)c3c(=O)oc4ccccc4c3n2)c1
101%: viability [6, 16]
inactive: Her2 level [2] 62.5% | viability [3] 80.5% | viability [4] 57.6% | viability [5] 81.9% | differential viability (reversal) ([6]; H69AR cells + 2 uM doxorubicin) -19.4% | inhibition [7] -6.53% | inhibition [8] -4.67% | growth inhibition [9] -1.54% | growth inhibition [10] -1.12% | viability increase [11] 3.07% | viability [12] 85.2% | viability [13] 81.7% | inhibition [14] 2.74% | RAM network inhibition [15] 4.69%
80.5%: viability [1]
81.9%: viability [6, 17]

Cn1nnnc1SCC(=O)Nc1ccccc1-c1ccccc1
100%: viability [1]
inactive: Her2 level [2] 110% | viability [3] 100% | viability [4] 99% | viability [5] 91.2% | differential viability (reversal) ([6]; H69AR cells + 2 uM doxorubicin) 9.64% | inhibition [7] -2.44% | inhibition [8] -1.33% | growth inhibition [9] -19.3% | growth inhibition [10] -10.2% | viability increase [11] -0.09% | viability [12] 97.4% | viability [13] 90% | inhibition [14] 0.31% | RAM network inhibition [15] 0.77%
91.2%: viability [6, 17]
81.6%: viability [6, 16]

Cc1ccc2c(c1)-c1c(cnn1CC(=O)NC(C)CCc1ccco1)CO2 (stereo not drawn)
85.5%: viability [1]
inactive: Her2 level [2] 87% | viability [3] 85.5% | viability [4] 91.5% | viability [5] 85.9% | differential viability (reversal) ([6]; H69AR cells + 2 uM doxorubicin) -5.22% | inhibition [7] -4.36% | inhibition [8] 0.83% | growth inhibition [9] -10.4% | growth inhibition [10] -5.76% | viability increase [11] -3.78% | viability [12] 88.8% | viability [13] 87% | inhibition [14] 2.04% | RAM network inhibition [15] 7.88%
91.1%: viability [6, 16]
85.9%: viability [6, 17]

CCOC(=O)C1=C(C)N(C)C(=O)NC1c1ccccc1OC (stereo not drawn)
97%: viability [1]
175%: viability [6, 17]
inactive: Her2 level [2] 88% | viability [3] 97% | viability [4] 88.2% | viability [5] 175% | differential viability (reversal) ([6]; H69AR cells + 2 uM doxorubicin) 64.2% | inhibition [7] -8.24% | inhibition [8] 2.46% | growth inhibition [9] -4.28% | growth inhibition [10] -3.44% | viability increase [11] 0.16% | viability [12] 97.9% | viability [13] 93.4% | inhibition [14] 0.97% | RAM network inhibition [15] 2.01%
110%: viability [6, 16]

CCOC(=O)C1=C(C)Nc2nnnn2C1c1ccc(OC)c(Br)c1 (stereo not drawn)
97.8%: viability [6, 16]
inactive: Her2 level [2] 106% | viability [3] 106% | viability [4] 87.7% | viability [5] 93.3% | differential viability (reversal) ([6]; H69AR cells + 2 uM doxorubicin) -4.47% | inhibition [7] 5.07% | inhibition [8] 14.8% | growth inhibition [9] -8.85% | growth inhibition [10] 2.52% | viability increase [11] -2.62% | viability [12] 92% | viability [13] 90.7% | inhibition [14] 3.05% | RAM network inhibition [15] 0.79%
106%: viability [1]
93.3%: viability [6, 17]

Cc1cc(C)n(-c2ccc(N3CCOCC3)nn2)n1
inactive: Her2 level [2] 99% | viability [3] 108% | viability [4] 98.1% | viability [5] 89.5% | differential viability (reversal) ([6]; H69AR cells + 2 uM doxorubicin) -4.32% | inhibition [7] 0% | inhibition [8] 0% | growth inhibition [9] 1.14% | growth inhibition [10] 10.2% | viability increase [11] -0.17% | viability [12] 103% | viability [13] 101% | inhibition [14] 0.245% | RAM network inhibition [15] -0.52%
89.5%: viability [6, 17]
93.8%: viability [6, 16]
108%: viability [1]

O=C1c2ccccc2C(Nc2ccc(F)cc2F)N1CCN1CCOCC1 (stereo not drawn)
83%: viability [1]
78.2%: viability [6, 17]
81.9%: viability [6, 16]
inactive: Her2 level [2] 83% | viability [3] 83% | viability [4] 87.8% | viability [5] 78.2% | differential viability (reversal) ([6]; H69AR cells + 2 uM doxorubicin) -3.69% | inhibition [7] -5.73% | inhibition [8] 3.17% | growth inhibition [9] 0.235% | growth inhibition [10] -1.68% | viability increase [11] -1.58% | viability [12] 98.8% | viability [13] 104% | inhibition [14] 1.3% | RAM network inhibition [15] 0.93%

Cc1ccc(-n2ncc3c(N4CCCC(C)C4)ncnc32)c(C)c1 (stereo not drawn)
61.6%: viability [6, 17]
23.4%: viability [6, 16]
104%: viability [1]
inactive: Her2 level [2] 78.5% | viability [3] 104% | viability [4] 60.2% | viability [5] 61.6% | differential viability (reversal) ([6]; H69AR cells + 2 uM doxorubicin) 38.2% | inhibition [7] -5.07% | inhibition [8] 8% | growth inhibition [9] -2.59% | growth inhibition [10] 10% | viability increase [11] -8.5% | viability [12] 80.5% | viability [13] 80.4% | inhibition [14] 0.12% | RAM network inhibition [15] 2.4%
